# Reference: the supplement of paper PMC12669032
# Values without a mark were called inactive.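 How the source made its calls: active = AUC reduced over 20% with Padj below 0.05 in at least 2 of 3 replicates; inactive = otherwise.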
# Experiments:
# Experiment in all cases: growth AUC relative to DMSO control (median of replicates) (fraction); higher = more growth (less inhibition), active = hit call of the paper
# Settings in all cases: 20 µM; 24 h
# Coprococcus comes = tested on: Coprococcus comes
# Procedure, shortened: (§1)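 For each compound at 20 µM (1% DMSO), gut bacterial monocultures seeded at OD600 0.05 grew anaerobically in mGAM at 37 °C in round-bottom 96-well plates. Hourly OD600 readings over 24 h gave growth curves whose minimum OD was set to 0. Area under these curves was normalised to the plate median of solvent-only wells, or to row and column medians on the industrial chemical plate. Values are medians of three biological replicates grown on separate days.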
# Escherichia coli ED1a = tested on: Escherichia coli ED1a
# Procedure, shortened: as §1
# Escherichia coli IAI1 = tested on: Escherichia coli IAI1
# Procedure, shortened: as §1
# Eubacterium rectale = tested on: Eubacterium rectale
# Procedure, shortened: as §1
# [1] = tested on: Fusobacterium nucleatum subsp. animalis
# Procedure, shortened: as §1
# Lactobacillus gasseri = tested on: Lactobacillus gasseri
# Procedure, shortened: as §1
# Lactobacillus paracasei = tested on: Lactobacillus paracasei
# Procedure, shortened: as §1
# Odoribacter splanchnicus = tested on: Odoribacter splanchnicus
# Procedure, shortened: as §1
# [2] = tested on: Parabacteroides distasonis
# Procedure, shortened: as §1
# Parabacteroides merdae = tested on: Parabacteroides merdae
# Procedure, shortened: as §1
# Roseburia intestinalis = tested on: Roseburia intestinalis
# Procedure, shortened: as §1
# Streptococcus salivarius = tested on: Streptococcus salivarius
# Procedure, shortened: as §1
Compound,growth AUC (Coprococcus comes),growth AUC (Escherichia coli ED1a),growth AUC (Escherichia coli IAI1),growth AUC (Eubacterium rectale),growth AUC [1],growth AUC (Lactobacillus gasseri),growth AUC (Lactobacillus paracasei),growth AUC (Odoribacter splanchnicus),growth AUC [2],growth AUC (Parabacteroides merdae),growth AUC (Roseburia intestinalis),growth AUC (Streptococcus salivarius)
CCCCNC(=O)n1c(NC(=O)OC)nc2ccccc21,1.04,1.04,0.977,0.917,0.976,1.01,0.997,1.04,0.945,0.965,0.985,0.999
O=C(O)COc1ccccc1,0.999,0.981,1,1,1.01,1.03,0.753,1.03,1,0.959,0.995,0.994
CNC(=O)Oc1cccc2c1OC(C)(C)O2,1.02,1,0.993,0.967,1.01,1.11,0.984,1.02,1.02,1.02,1.01,1
CC(C)=CC1C(C(=O)OCc2coc(Cc3ccccc3)c2)C1(C)C (configuration not stated),1.01,0.996,1.01,0.917,0.878,1.06,1.12,0.98,1.01,0.944,0.921,0.99
O=C(Nc1ccccc1)Nc1ccnc(Cl)c1,1.03,0.942,0.788 (active),0.803,1.1,0.858,0.971,0.912,0.677 (active),0.888,0.896,0.844
N#Cc1c[nH]cc1-c1cccc(Cl)c1Cl,0.948,1.01,0.981,1.06,0.797,1.06,1.07,0.732,0.804,0.941,1.14,0.929
